# Measurements taken from PubChem BioAssay (NCI).
# The panel holds about 79,000 compounds, 15% with a hit somewhere; the sample as a whole holds those more often. Unmarked numbers belong to inactive results. Calls of active or inactive are those of the source. Rule as the data show it: active = growth inhibition above about 70%; inactive = the rest.
# Tests used:
# [1] = NCI Yeast Anticancer Drug Screen. Data for the rad50 strain (AID 155);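 also: 0% = growth of vehicle-only cultures of the same strain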; conditions: S. cerevisiae rad50 strain growth inhibition; at 50.0 µM; stronger effect = higher value
# Outline: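 Cells are treated with compound, grown, and their growth is then scored against vehicle-only cultures of the same repair-deficient yeast strain.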
# [2] = NCI Yeast Anticancer Drug Screen. Data for the mec2-1 strain (AID 157); conditions: S. cerevisiae mec2-1 strain, at 50.0 µM, stronger effect = higher value
# Outline: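 Yeast mec2-1 mutant treated with compound. Readout: growth inhibition vs vehicle controls.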
# [3] = NCI Yeast Anticancer Drug Screen. Data for the sgs1 mgt1 strain (AID 161);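 also: 0% = growth of cultures given vehicle only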; conditions: S. cerevisiae sgs1 mgt1 strain, at 50.0 µM, stronger effect = higher value
# Outline: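 Read-out: growth inhibition vs vehicle controls. Cells: mutant yeast strain deficient in DNA damage repair.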
# [4] = NCI Yeast Anticancer Drug Screen. Data for the cln2 rad14 strain (AID 165);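 also: 0% = growth equal to vehicle treated cultures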; conditions: S. cerevisiae cln2 rad14 strain, at 50.0 µM, stronger effect = higher value
# Outline: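 cln2 rad14 yeast strain; compound exposure; growth inhibition read vs vehicle controls.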
# [5] = NCI Yeast Anticancer Drug Screen. Data for the bub3 strain (AID 167); conditions: S. cerevisiae bub3 mutant strain, at 50.0 µM, stronger effect = higher value
# Outline: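 Part of a panel of yeast mutants defective in DNA damage repair or cell cycle regulation. Each strain is grown with compound, and inhibition is calculated relative to solvent-treated cultures.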
# [6] = NCI Yeast Anticancer Drug Screen. Data for the mlh1 rad18 strain (AID 175); conditions: S. cerevisiae mlh1 rad18 strain growth inhibition; at 50.0 µM; stronger effect = higher value
# Outline: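 Yeast w/ defined DNA-repair lesions; compound exposure; growth vs vehicle controls → % inhibition.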
Compound,growth inhibition [1],growth inhibition [2],growth inhibition [3],growth inhibition [4],growth inhibition [5],growth inhibition [6]
ClC(=Nc1ccccc1)c1cc(Cl)ccn1,18.1%,-1.8%,8.3%,-12.4%,50%,8.15%
CC(=O)Nc1ccc(F)c(F)c1,17.8%,-16.7%,3.2%,-3.95%,-3.35%,30.8%
NC(=O)CC[n+]1ccc(C(=O)O)cc1,-21.8%,-31.7%,-6.1%,0.4%,-25.1%,-5.05%
CC(=O)Nc1ccc(S(=O)(=O)N2c3ccccc3Sc3ccccc32)cc1,8.95%,-5.9%,4.95%,3.05%,-1.5%,4.2%
CC(CC[C@@]1(C)C(=O)CCC2O[C@]21C)[C@H]1C[C@@H](c2ccoc2)OC1=O (some centres not stated),9.05%,-31.8%,-5.4%,-15.8%,-4.8%,-70.9%
CCCP1(=O)C=C(C)C(=C(Cl)Cl)C(C)=C1 (configuration not stated),6.9%,-19.2%,-7.55%,13.6%,-10.4%,6.4%
Cc1nn(CCO)c(N)c1C(N)=O,5.35%,-4.25%,5.55%,-13.4%,4.9%,16.9%
COC(=O)/C=C/c1ccc(OC)c(OC)c1,22.3%,0.4%,13.6%,-2.2%,64.5%,50%
Oc1ccc(Cl)cc1C=Nc1cnc2ccccc2c1,-14.6%,24.9%,1.95%,-10.9%,9.1%,17.4%
O=C(O)COc1cc(Cl)cc(F)c1Cl,-23.6%,4.1%,-9.4%,-33.2%,-7.85%,-2.55%
CCOc1ccc(N=C2NC(=O)C(CC(=O)Nc3ccc(Cl)cc3Cl)S2)cc1 (configuration not stated),15%,15.3%,-7.4%,-51.9%,-6%,27.2%
O=C(NNC(=S)Nc1ccc(Cl)cc1)C12CC3CC(CC(C3)C1)C2,-9.4%,6.15%,-4.15%,17.4%,30.8%,8.7%
COc1cc2c(cc1OC)C(Cc1ccccc1CCCl)=NCC2,15.1%,8.65%,-31.8%,-1.8%,-24.7%,2.45%
CCOC(=O)C(=O)Nc1ccccc1,43.8%,-1.4%,21%,-21.1%,-4.15%,18.8%
C[N+]1(CCC(/C=C/c2ccc([N+](=O)[O-])cc2)=N\O)CCOCC1,17.3%,-0.9%,14.8%,-6.55%,1.05%,46.5%
CCCCCCCCCCCCCCCCCCCCc1ccccc1,25.9%,10.3%,1.2%,12.7%,-14.2%,26.4%
CCCCCCCCCCCOc1ccc(Cl)cc1Cl,10.4%,16.5%,8.75%,-4.05%,30.2%,12.2%
CC1=CC(C)(C)NC(=S)N1c1ccc(O)cc1,0%,-14.8%,11.3%,-24.8%,6.8%,15.8%
CN(C)CCCN1CC2C3CCCCC3=C3CCCCC3C2C1 (configuration not stated),-15.4%,0.6%,-24.1%,-16.9%,1.85%,-16.9%
CC1=C(C(=O)CC(=O)C(=O)Nc2cccc(C)c2C)Sc2ccccc2N1,-24.6%,-43.1%,-12.8%,-1.9%,-13.8%,-12.5%
Cc1nnnn1-c1ccc2ccccc2c1,-24.8%,-24%,-6.8%,-20.6%,-0.05%,4.45%

Compound,growth inhibition [1],growth inhibition [2],growth inhibition [3],growth inhibition [4],growth inhibition [5],growth inhibition [6]
c1ccc(C2=C([P+](c3ccccc3)(c3ccccc3)c3ccccc3)CCO2)cc1,99% (active),99.1% (active),98.7% (active),98.2% (active),98.3% (active),98.8% (active)
COc1cc(O)c(Cc2ccccc2O)c(O)c1C(=O)CCc1ccccc1,-17.4%,-34.5%,-13.5%,-5.65%,-35.9%,-7.9%
O=C(O)c1cc(=O)c2ccccc2[nH]1,4.45%,8.4%,1.35%,6.5%,8.2%,17.9%
O=C(/C=C/c1ccc(OCCCOc2ccc(/C=C/C(=O)c3ccccc3)cc2)cc1)c1ccccc1,14.3%,-18.1%,-4.25%,-57%,-37.9%,-10.5%
CCCc1nc2c([nH]1)c(=O)n(C)c(=O)n2C,22.6%,-14.3%,3.5%,9.85%,-21.1%,22.6%
Cc1ccc(C(C)C)cc1NC(=O)c1c(Cl)c(Cl)c(Cl)c(Cl)c1C(=O)O,14.6%,9.8%,23.9%,-32.4%,6.45%,23.3%
CCN=C(N)CSS(=O)(=O)O,-1.9%,-28.1%,-32.8%,-4.6%,-22%,-16.7%
CC(=Nc1ccccc1)NO,1.9%,14%,3.7%,3.5%,-8.1%,2.1%
CC(c1ccccc1)C1OCC(CCCCO)O1 (configuration not stated),-7.9%,-20.2%,-10.7%,0.55%,-15.1%,-20.1%
CCOC1=C(C#N)C(=O)NC2OC(CO)C(O)C2O1 (configuration not stated),11.4%,5.45%,11.6%,-8.95%,17.9%,15.8%
COc1ccc(CC2=c3cc(OC)c(OC)cc3=CCN2)cc1OC,12.1%,4.5%,9.7%,12.2%,-2.85%,-5.75%
CCCCCCCC(=O)Oc1ccccc1,14.1%,-10.5%,-0.75%,-10%,-2.3%,-1.2%
COP(=O)(OC)C(NC(=O)C(F)(F)F)(c1ccccc1)C(F)(F)F (configuration not stated),-28.1%,-7.25%,-37.2%,-8%,-16.9%,-28.7%
CC(=O)C(=Cc1ccc(Cl)c(Cl)c1)C(C)=O,99.5% (active),99.7% (active),99.7% (active),99.6% (active),99.5% (active),99.5% (active)
Oc1cc(-c2ccc(Cl)cc2)cn2c1nc1ccccc12,-13.3%,-23.8%,-38.5%,-24.1%,-5.75%,-50%
COC1CC(N=[N+]=[N-])C(OS(C)(=O)=O)C(C)O1 (configuration not stated),-2.35%,22.1%,1.7%,3.7%,-9%,14.8%
CC1(O)CCC2(CCC(C)(O)CC2=O)C(=O)C1 (configuration not stated),-7.85%,-9.75%,-0.45%,-2.35%,-12.6%,-14.7%
CCC(C)c1ccc(CCO)cc1 (configuration not stated),27.2%,2.4%,-10.2%,10%,-6.65%,4.45%
O=C1CCCc2ccc([N+](=O)[O-])c(O)c21,11%,10.1%,-2.55%,4.4%,9.8%,8.65%
Nc1ncccc1C(=O)O,2.55%,-1.05%,-2.8%,-12.1%,-0.35%,-3.05%
CCOC(=O)CC(C#N)C(C)C(=O)OCC (configuration not stated),2.3%,1.3%,0.4%,6.5%,0.9%,-0.35%
